This note sets out measurements from PubChem BioAssay AID1851 (National Center for Advancing Translational Sciences (NCATS), 2009).

Each structure is given as a SMILES string. Several values for one entry are separate records, joined by “and”; a condition that tells them apart may be missing. Identical values can stand only once. Screen size: about 16,000 compounds; about 5,100 (32%) were called active. Inconclusive results (about 25%) are left out. Some of the results follow. A number with no mark means an inactive call. Calls follow the shape of the dose curve; as a rule, active = well fitted curve in the direction sought with a large enough effect; inconclusive = small, poorly fitted or top-dose-only effect, or effect the other way; inactive = no such curve, though single readings can be large or run the other way.
% is scaled to controls: 0 for no effect and ±100 for the full control effect.

Cytochrome P450 3A4 (Homo sapiens), sequence (P08684 whole entry, looked up): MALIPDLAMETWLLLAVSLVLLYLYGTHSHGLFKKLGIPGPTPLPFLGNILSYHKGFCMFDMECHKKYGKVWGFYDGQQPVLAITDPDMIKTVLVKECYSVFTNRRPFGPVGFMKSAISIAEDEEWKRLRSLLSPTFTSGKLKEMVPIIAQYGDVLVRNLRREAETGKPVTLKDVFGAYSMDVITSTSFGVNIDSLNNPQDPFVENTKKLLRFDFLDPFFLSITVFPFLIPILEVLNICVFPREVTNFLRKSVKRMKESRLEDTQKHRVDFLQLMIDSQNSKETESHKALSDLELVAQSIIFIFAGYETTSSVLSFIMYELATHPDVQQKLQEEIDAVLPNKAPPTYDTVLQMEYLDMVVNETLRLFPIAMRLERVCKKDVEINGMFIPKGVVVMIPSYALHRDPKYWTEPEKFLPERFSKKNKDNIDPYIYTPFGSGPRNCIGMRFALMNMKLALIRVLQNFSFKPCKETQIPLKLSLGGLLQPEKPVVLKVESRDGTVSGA

The assay addresses Cytochrome P450 3A4 (Homo sapiens) (UniProt P08684). Briefly: Cytochrome panel assay with activity outcomes. The note with it: recombinant CYP, pro-luciferin dealkylation, luminescence, p450-cyp3a4; series mostly up to 57.1 µM.
As to `CO[C@@H](NC(N)=O)C(=O)O`, the activity, negative = inhibition was -10.7% [at 11.4 µM].
With `Cc1ccc(NC(=O)CCC(=O)NNS(=O)(=O)c2ccccc2)c(C)c1`, the activity, negative = inhibition is 21.8% [at 2.29 µM].
As a reminder, the AC50 is the concentration giving half of the maximal activity seen. For `C[C@H]1CC[C@H]2C(=O)N[C@H](Cc3ccccc3)C(=O)N2[C@@H]1c1ccccc1`, the AC50 was 2.51 µM (active).
With `O=C(CCCN1C(=O)c2cccc3cccc(c23)C1=O)N1CCc2ccccc2C1`, the AC50 is 5.01 µM (active).
Still for that read-out and setting: the figure for `O=[N+]([O-])c1ccc(/C=N/n2c(COc3ccccc3)n[nH]c2=S)cc1` is 15.8 µM (active).
On the same count and under the same terms, next, `COc1cc(CNn2nnnc2N)ccc1OCc1c(Cl)cccc1Cl`: 0.562 µM (active).
Still for that read-out and setting: next, `COc1ccc(C(=O)NCCCN2CCOCC2)cc1OC`: “inactive”; `CCOc1ccc(C2=[N+]([O-])C(C)(C)N(O)C2(C)C)cc1`: “inactive”.
`O=C(CSc1nnc2sc3ccccc3n12)NCc1ccco1`: the activity, negative = inhibition was -18.1% [at 11.4 µM].
For `CCOc1ccc(C(=O)Nc2ccccc2N2CCCC2)cc1`, the activity, negative = inhibition was -11.9% [at 2.29 µM].
`CO[C@]1(NC(=O)C2SC(=C(C(N)=O)C(=O)O)S2)C(=O)N2C(C(=O)O)=C(CSc3nnnn3C)CS[C@H]21` (stereo partly drawn): the AC50 entry was “inactive”.
On to `CC(C)CCn1nnnc1C(c1ccc(F)cc1)N1CCN(C(=O)c2ccco2)CC1` (stereo not drawn), for which the AC50 was 7.94 µM (active).
Take `CN(C)CCCn1cc(C2=C(c3c[nH]c4ccccc34)C(=O)NC2=O)c2ccccc21`: the AC50 is 12.6 µM (active).
For the compound `N#Cc1nc(COc2ccccc2Cl)oc1NCc1ccco1`, the AC50 was 5.01 µM (active).
The same measure, in the same setting: next, `COC(=O)c1sccc1NC(=O)CN(C)NS(=O)(=O)c1ccc(F)cc1`: “inactive”.
Still for that read-out and setting: the figure for `CC(=O)Nc1ccc(NC(=O)Cn2c(-c3ccc(F)cc3)cnc2SCC(=O)Nc2c(C)cccc2C)cc1` is 3.16 µM (active); for `CC(=O)N1CCC2(CC1)CN(C(=O)Nc1cccc(C#N)c1)C2` it is “inactive”.
As to `O=C1[C@@H]2[C@@H](C(=O)N1c1ccc(OCc3ccccc3)cc1)[C@@H]1c3ccccc3[C@@H]2[n+]2ccccc21`, the activity, negative = inhibition was -9.33% [at 11.4 µM].
Still for that read-out and setting: the figure for `CNC[C@@H](SC)c1ccc(O)c(O)c1` is -6.87% [at 11.4 µM].
`Cc1cc(N2CCOCC2)ncc1[N+](=O)[O-]`: the activity, negative = inhibition was 8.16% [at 2.29 µM].
For `CCCN(CCC)CCCNS(=O)(=O)c1cc(Br)cc2c1N(C(C)=O)CC2`, the activity, negative = inhibition is -10.1% [at 11.4 µM].
Regarding `CCn1c2ccccc2c2nnc(NCCCO)nc21`, the activity, negative = inhibition is -11.6% [at 11.4 µM].
On to `Cc1ccc(C(C2C(=O)CC(C)(C)CC2=O)C2C(=O)CC(C)(C)CC2=O)s1`, for which the AC50 entry is “inactive”.
The same measure, in the same setting: the entry for `Cc1cc(C)n(-c2nc3c(c(=O)[nH]c(=O)n3C)n2CC(C)C)n1` is “inactive”; for `CC[N+](C)(CC)CCOC(=O)C1c2ccccc2Oc2ccccc21` it is “inactive”.
For the compound `Oc1[nH]c2ccccc2c1/C=N/c1nccs1`, the half-maximal activity concentration (AC50) was 15.8 µM (active).
As to `O=C(NNC(=O)c1sc2ccccc2c1Cl)Nc1ccc(Cl)cc1`, the AC50 was 12.6 µM (active).
The same measure, in the same setting: the figure for `Cc1ccc(CSc2nnc(C(F)(F)F)n2Cc2ccc(F)cc2)cc1` is 3.16 µM (active).
The same measure, in the same setting: next, `Cc1ccc(C(=N)c2ccccc2Cc2cccc3ccccc23)c2ccccc12`: 3.98 µM (active).
On to `NC(N)=NC[C@@H]1CCCCCCN1`, for which the activity, negative = inhibition is -2.73% [at 11.4 µM].
Turning to `COCCCN=CC1=C(O)CC(C)(C)CC1=O`, the AC50 result is “inactive”.
With `O=C(Nc1nc2ccc(F)cc2s1)C1CCCO1` (stereo not drawn), the AC50 entry was “inactive”.
On the same count and under the same terms, the entry for `CCC(C)(C)NC(=O)c1ccc2c(c1)N(CC(=O)OC)C(=O)C(C)(C)O2` is “inactive”; for `NC(=O)c1ccc(-c2nc(-c3ccc4c(c3)OCO4)c(-c3ccccn3)[nH]2)cc1` it is 10 µM (active).
Still for that read-out and setting: the figure for `CCCCn1c(SCc2c(C)noc2C)nc2cc(S(N)(=O)=O)ccc21` is 0.708 µM (active); for `CN(C)Cc1ccccc1-c1nccc(NCc2cccs2)n1` it is “inactive”.
On to `COc1ccc(C(N)=O)cc1NC(=O)c1cccc(F)c1`, for which the AC50 entry is “inactive”.
On the same count and under the same terms, next, `CCN1CCN(c2nc(C)c3c(n2)CCCC3=O)CC1`: “inactive”.
For `Cc1cc(C)c(S(C)(=O)=O)c(Oc2ccc(F)cc2)n1`, the activity, negative = inhibition is 26.1% [at 2.29 µM].
On the same count and under the same terms, the figure for `O=C(O)c1cc(N=Nc2ccc([N+](=O)[O-])cc2)ccc1O` is -6.97% [at 11.4 µM].
`COC(=O)C/C=C\[C@H](C)[C@@H](OC)c1ccccc1Br`: the activity, negative = inhibition was -22.3% [at 11.4 µM].
`CC(=O)OC[C@@H]1O[C@@H](O/N=C2/C[C@@H](O)[C@@H](O)[C@@H]3[C@@H]4C(=O)N(C[C@@H]5CCCO5)C(=O)[C@H]4CC[C@H]23)[C@H](OC(C)=O)[C@H](OC(C)=O)[C@@H]1OC(C)=O`: the activity, negative = inhibition was -12.5% [at 11.4 µM].
For the compound `COc1cc(C(=O)Nc2nc3ccc4nc(C)sc4c3s2)cc(OC)c1OC`, the AC50 result is “inactive”.
The same measure, in the same setting: next, `N#Cc1c(-c2ccccc2)ccnc1Oc1ccccc1`: “inactive”.
Take `COC(=O)C/C=C\[C@@H](C)[C@@H](/C=N\O[C@@H](C)c1cn([C@H](CO)Cc2ccccc2)nn1)NS(=O)(=O)c1ccc(C)cc1`: the AC50 was 3.98 µM (active) and 2 µM (active).
The same measure, in the same setting: next, `Cc1ccsc1/C=C1/SC(=O)N(CC(=O)N2CCOCC2)C1=O`: “inactive”.
Take `CC1(C)[C@@H]2CC[C@]1(C)[C@@H](OC(=O)CSC#N)C2`: the activity, negative = inhibition is -20.6% [at 11.4 µM].
With `C(=N\N1CCN(C2c3ccccc3-c3ccccc32)CC1)/c1cccnc1`, the AC50 was 12.6 µM (active).
Still for that read-out and setting: the entry for `CC(CCc1ccccc1)NC(=O)C(=O)NCCO` (stereo not drawn) is “inactive”.
Still for that read-out and setting: the figure for `COc1ccc(Oc2ncc3nc(-c4cccs4)c(=O)n(Cc4cccc(OC)c4)c3n2)cc1` is 3.98 µM (active).
On to `O=C(c1ccc2c(=O)n(Cc3ccco3)c(=S)[nH]c2c1)N1CCN(c2ccccc2)CC1`, for which the half-maximal activity concentration (AC50) was 6.31 µM (active).
The same measure, in the same setting: the entry for `CCOC(=O)Cc1c(C)nc2c(C#N)c[nH]n2c1=O` is “inactive”; for `COc1cc(C(=O)Nc2cc(C(F)(F)F)ccc2Cl)cc(OC)c1OC` it is 15.8 µM (active); for `O=C(O)CCC(=O)N1CCOc2ccc(Cl)cc21` it is “inactive”.
Same read-out and setting: next, `Cn1c(SCc2nc3ccccc3n2CCO)nc2ccccc21`: 8.91 µM (active).
With `COCCNc1nc(-c2ccccc2C(F)(F)F)nc2ccccc12`, the AC50 is 12.6 µM (active).
Same read-out and setting: the figure for `CC(C)Cn1c(N)c(C(=O)CSc2ccc3c(c2)OCCO3)c(=O)n(C)c1=O` is 3.98 µM (active).
For `COc1ccc2nccc(SCC(=O)O)c2c1`, the activity, negative = inhibition is -8.31% [at 11.4 µM].
Regarding `COc1cccc(-c2cc(C(F)(F)F)nc(N3CCN(c4ccccc4)CC3)n2)c1`, the AC50 entry is “inactive”.
Same read-out and setting: the figure for `COc1cccc2c1[C@@H]1CN(CCCCn3c(=O)[nH]c4c(sc5ncc(-c6ccccc6)nc54)c3=O)C[C@H]1CO2` is 15.8 µM (active).
`O=C(CNC(=O)c1cccs1)NCC(=O)OCc1ccc(Cl)cc1`: the AC50 is 25.1 µM (active).
As to `COCCNc1ncnc2ccc(-c3ccc(C(=O)N(C)C)cc3)cc12`, the AC50 is 15.8 µM (active).
On the same count and under the same terms, the entry for `Cn1cccc1C(=O)N1CCC2(CC1)CN(Cc1ccc(C#N)cc1)C2` is “inactive”.
Consider `CCN1C(=O)/C(=C2\SC(N3CCCCC3)=NC2=O)c2ccccc21`, for which the AC50 is 14.1 µM (active).
As to `O=C(c1cnc(N2CCN(c3ncccn3)CC2)c2ccccc12)N1CCN(c2ccccn2)CC1`, the activity, negative = inhibition is -7.43% [at 11.4 µM].
For the compound `CCn1cc(C(=O)O)c(=O)c2cc(F)c(N3CCNCC3)nc21`, the AC50 result is “inactive”.
On the same count and under the same terms, next, `O=C(O)CC/C=C\CC[C@H]1[C@@H](N2CCCCC2)[C@@H](O)C[C@@H]1OCc1ccc(-c2ccccc2)cc1`: “inactive”; `Nc1ncc(-c2ccccc2)n1CC1CCCO1` (stereo not drawn): 7.08 µM (active).
On the same count and under the same terms, next, `NC(=O)[C@H]1CC2(CC(c3cccc(NC(=O)c4ccccc4)c3)=NO2)CN1C(=O)[C@H]1CCC(=O)N1` (stereo partly drawn): “inactive”.
For `CN(Cc1cc2ccccc2[nH]c1=O)S(C)(=O)=O`, the activity, negative = inhibition was 5.8% [at 11.4 µM].
For the compound `CCOc1ccc(-n2c(N)c(C(=O)NCc3cccnc3)sc2=S)cc1`, the AC50 is 2 µM (active).
In the case of `Cc1ccc(/C=N\Nc2nc3ccc(Cl)cc3[nH]2)o1`, the AC50 was 8.91 µM (active).
Same read-out and setting: next, `O=C(/C=C/c1cccnc1)c1ccc(NC(=O)c2cccc(Br)c2)cc1`: 2.24 µM (active).
The same measure, in the same setting: the figure for `COc1cccc(Nc2ncc3nc(C)c(=O)n(C4CC4)c3n2)c1` is 6.31 µM (active); for `O=C(NCc1ccccc1)c1ccc(S(=O)(=O)N2CCCc3ccccc32)cc1` it is 10 µM (active); for `c1ccc(CCSc2nccn2-c2ccccc2)cc1` it is 14.1 µM (active).
The same measure, in the same setting: next, `CN(C)c1cc2c(Nc3ccc4c(cnn4Cc4ccccc4)c3)ncnc2cn1`: 5.01 µM (active).
As to `CN1CCN(c2ccnc(-c3cccc(NS(C)(=O)=O)c3)n2)CC1`, the AC50 was 25.1 µM (active).
As to `Nc1ccccc1CCCC(=O)O`, the activity, negative = inhibition was 0.683% [at 11.4 µM].
Still for that read-out and setting: the figure for `O=C(O)CC12C[C@H]3C[C@@H](CC(O)(C3)C1)C2` is -10.4% [at 11.4 µM].
Take `Clc1ccc(-c2ccnc(Oc3cc(Cl)ccc3Cl)n2)cc1`: the AC50 result is “inactive”.
On to `C[C@@H]1O[C@@H](n2cc(F)c(=O)[nH]c2=O)[C@H](O)[C@@H]1O`, for which the AC50 entry was “inactive”.
The same measure, in the same setting: next, `Cn1cc(-c2nnc(-c3ccccc3)o2)c2ccccc21`: 14.1 µM (active).
With `O=C1C2C3c4ccccc4C(c4ccccc43)C2C(=O)N1c1nc(-c2ccccc2)cs1` (stereo not drawn), the activity, negative = inhibition is 0.59% [at 2.29 µM].
Turning to `C#CCN1C(C)=C(C(=O)OC)[C@@H](c2cccc([N+](=O)[O-])c2)C(C(=O)OCC)=C1C`, the AC50 is 3.16 µM (active).
Same read-out and setting: the figure for `COC(=O)c1ccc(C2C(Oc3ccccc3)C(=O)N2CCc2ccc(OC)c(OC)c2)cc1` (stereo not drawn) is 2.82 µM (active); for `O=[N+]([O-])c1cccnc1N1CCCCC1` it is “inactive”; for `O=c1[nH]c2cc3c(cc2cc1CN(CCCO)Cc1nnnn1Cc1ccc(F)cc1)OCO3` it is 3.16 µM (active).
For the compound `Cc1cc(NC(=O)c2ccc(S(=O)(=O)Nc3ccccc3)cc2)no1`, the activity, negative = inhibition is 2.51% [at 2.29 µM].
On the same count and under the same terms, the figure for `Cc1cnc(C(=O)OCC(=O)NC(C)C)cn1` is -1.72% [at 2.29 µM].
On to `O=C(O)c1sc2cc(C(F)(F)F)cnc2c1-c1ccccc1`, for which the AC50 result was “inactive”.
On the same count and under the same terms, the figure for `O=C(c1n[nH]c(=O)c2ccccc12)N1CCN(C2c3ccccc3-c3ccccc32)CC1` is 11.2 µM (active); for `Cc1cc(SCC(=O)c2ccccc2)nc(SCC(=O)c2ccccc2)n1` it is 2.82 µM (active).
